Screens from PubChem BioAssay.
Most compounds without a hit are left out; they make up all but 2.4% or so of the library.
HepG2 viability: counter-screen for TGF-b inhibitors: cytotoxicity in HepG2 cells; HepG2 CAGA-GFP viability, ATP luminescence, 18 h; Potency, µM (doses to about 46.1 µM), inactives show at the top dose activity change, negative = cytotoxicity, most hits filed as cytotoxic; 410,000 tested, 0.76% active; AID 588856
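CellTiter-Glo luminescence gave cytotoxicity after 18 hours at 37 degrees C. The cells were HepG2 CAGA-GFP in 1% FBS DMEM, stimulated with 500 pg/mL TGF-beta after compound addition. %Activity was normalised to no-cell wells (complete cell-killing) and DMSO (no toxicity), and curves were fitted and classified.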
TGFb inhibitor: TGF-b pathway inhibition; HepG2 CAGA-GFP TGF-b/SMAD3 reporter, GFP fluorescence, 18 h; TGF-beta stimulated, 500 pg/mL final; Potency, µM (titrated, usually from 46.1 µM), for inactives: at the highest dose activity, negative = inhibition, most hits filed as inhibitors; 410,000 tested, 1.2% active; AID 588855; note: % is set by controls: 0 for no effect and ±100 for the full control effect; nearly all actives have a fitted effect of over 65% in size
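Inhibition was scored as loss of TGF-beta-induced (500 pg/mL final, 18 hours, 37 degrees C) GFP in HEPG2 cells carrying a CAGA-GFP reporter, in DMEM with 1% FBS. Well GFP was summed per cell; Activity was normalised to unstimulated and stimulated DMSO wells, then concentration-response fitting.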
S2 tox: viability counter-screen for ATXN expression inhibitors; S2 cells (HEK-293 line with an ATXN2-luciferase reporter) viability, CellTiter-Fluor protease fluorescence, 24 h; Potency, µM (series often up to 56.7 µM), hits mostly cytotoxic; 400,000 tested, 0.49% active; note: nearly all actives have a fitted effect of over 40% in size
Anesthetic bind: candidate novel general anesthetic via apoferritin binding | P02791 | apoferritin/1-aminoanthracene competitive binding, fluorescence | Potency, µM (highest dose often 77.5 µM), for inactives: top-dose activity change, negative = displacement, most hits filed as inhibitors | 350,000 tested, 0.074% active | AID 485281; note: % is set by controls: 0 for no effect and ±100 for the full control effect; nearly all actives have a fitted effect of over 20% in size
Target sequence (P02791 2-175 limits assumed): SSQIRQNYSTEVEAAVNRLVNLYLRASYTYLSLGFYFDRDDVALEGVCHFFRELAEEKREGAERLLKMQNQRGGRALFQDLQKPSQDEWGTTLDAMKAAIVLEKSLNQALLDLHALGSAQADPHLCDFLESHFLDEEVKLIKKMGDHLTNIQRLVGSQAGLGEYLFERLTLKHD
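Read-out: endpoint 1-AMA fluorescence, excitation 380 nm and emission 535 nm, after compounds sit 10 min at room temperature with 10 uM horse-spleen apoferritin in 50% saturated 1-AMA/PBS. Values come from four-parameter Hill fits.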
ATXN2 expr inh: reduces ATXN2 reporter expression in HEK-293 cells; HEK-293 ATXN2-luciferase reporter, luminescence, 24 h; Potency, µM (doses to about 57 µM), inactives show at the highest dose activity change, negative = inhibition, usual class: inhibitors; 360,000 tested, 0.72% active; AID 1745845; note: % is set by controls: 0 for no effect and ±100 for the full control effect; nearly all actives have a fitted effect of over 55% in size
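ATXN2-luciferase reporter cells (luciferase flanked by upstream and downstream ATXN2 gene portions) were treated 24 h at 37 °C with compounds at up to 57 uM. SteadyGlo luminescence gave expression; GF-AFC fluorescence gave viability.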
The depositor's hits bear a star; i = inactive; ? = inconclusive; · = no result given; [ ] = dose if it differs, or a comment. Calls come from the whole dose curve; as a rule, active = well fitted curve in the direction sought with a large enough effect; inconclusive = small, poorly fitted or top-dose-only effect, or another doubt; inactive = no such curve, though single readings can be large; an effect the other way counts as inactive or inconclusive. Potency is the fitted concentration of half-maximal effect.

SMILES	HepG2 viability	TGFb inhibitor	S2 tox	Anesthetic bind	ATXN2 expr inh
Cc1ccc(S(=O)(=O)Nc2ccc(O)c(Sc3ncn[nH]3)c2)cc1	5%	-1%	i	-12%	32%
Nc1ccc2c(c1)[nH]c(=O)c1ccccc12	-3%	-16%	i	·	1%
C=CC(=O)N1CCc2ccc(-n3c(=O)ccc4cnc5ccc(-c6cnn(C)c6)cc5c43)cc21	·	·	·	·	15µM*
Cc1cc(C(=O)CSc2ccccc2)cc(C)c1O	2%	-9%	i	?	48%
CC(Nc1nc(-c2ccccc2)nc2ccccc12)c1ccccc1 (stereo not drawn)	-28%	?	?	-19%	-6%
CN1CCN(c2ccc(NC(=O)c3ccc4ccccc4c3)cc2)CC1	-9%	-1%	i	-16%	14µM*
OC[C@@H]1[C@@H](c2ccccc2)C(c2ccc(F)cc2)=NN1c1ccccc1	-49%	10µM*	·	126%[110 µM]	-10%
Cc1ccc(C(=O)N2CCCC(N3CCN(c4cccc(C(F)(F)F)c4)CC3)C2)s1 (stereo not drawn)	-45%	11µM*	?	4%	·
O=C(COC(=O)c1ccc(S(=O)(=O)NCc2ccco2)cc1)NC1CCCCCC1	2%	0%	i	35µM*	-7%
CC1=C(C(=O)OC2CCCCCC2)C(c2ccccc2Cl)CC(=O)N1 (stereo not drawn)	-35%	?	i	-10%	0%
COc1ccc(C(=O)Nc2ccc3ncccc3c2)cc1	-13%	-9%	i	0%	20µM*
CN(C)CCCN(C(=O)c1ccc(Cl)s1)c1nc2cc3c(cc2s1)OCO3	-95%	?	28µM*	-12%	?
CCC[C@@H](CN[C@@H](CNC)C(C)C)NCCCCc1ccccc1	16µM*	?	?	-16%	?
CC(C)n1c(O)c(/C=C2\C=NN=C2c2ccccc2)sc1=S	16µM*	?	i	-22%	2%
CC(C)Cc1cc(CN2CCC(CO)(Cc3cccc(C(F)(F)F)c3)CC2)[nH]n1	16µM*	?	i	-7%	-17%[11.3 µM]
CCOc1ccc(-c2cn3c(n2)sc2cc(C(=O)NCCc4ccc(OC)cc4OC)ccc23)cc1	-43%	19%	·	-3%	·
Cc1cc(N/N=C/c2ccc(O)c(C)c2O)nc(-c2ccccc2O)n1	11µM*	?	16µM*	35%	?
CCN(CC)c1ccc(N=C2C(=O)Nc3ccccc32)cc1	13µM*	?	?	-3%	?
O=C(c1ccccc1)N1CCSC1=S	-5%	-2%	i	-23%	-1%
COc1cccc2c1C(=O)c1c(O)c3c(c(O)c1C2=O)C[C@](O)(C(C)=O)C[C@H]3O[C@@H]1C[C@H](N)[C@H](O)[C@H](C)O1	·	·	·	-15%[29.3 µM]	·
O=C1/C(=C/c2cccnc2)CCC/C1=C\c1cccnc1	-99%	4µM*	11µM*	-4%	18µM*
COc1cccc(OCCn2cc(C=O)c3ccccc32)c1	-31%	3.5µM*	i	-11%	-18%
Cc1nn(-c2ccccn2)c2c1C(c1ccccc1Cl)C1=C(N2)c2ccccc2C1=O (stereo not drawn)	-1%	-4%	2.2µM*	-2%	?
Cc1ccc(S(=O)(=O)c2nc(-c3ccc(F)cc3)oc2N2CCN(c3ccccc3)CC2)cc1	0%	0%	·	-3%	·
O=C(c1ccccc1F)N1CCN(c2ccc([N+](=O)[O-])c3cccnc23)CC1	-3%	16%	i	-11%	-17%
Cc1onc(NC(=O)CSCC(=O)O)c1Br	-2%	16%	i	-7%	6%
CO[C@@H]1COC(=O)C/C=C\[C@@H](C)[C@@H]2C=C[C@H](O)[C@@H](COC(=O)CCC[C@H]1C)O2	·	·	·	-6%[15.3 µM]	·
O=C(Cc1ccc(OCc2ccccn2)cc1)NO	-27%	-10%	·	·	·
COc1ccc(C(=O)NNC(=O)c2ccc3ccccc3n2)cc1	-12%	?	·	·	20µM*
